# Source: PubChem
# A selection: hits, their analogues and other compounds. The true share with any hit is near 3.1%.
# UBC13 inh – UBC13 polyubiquitin chain formation inhibitors, primary screen, biochemical, TR-FRET, uHTS; inhibition, % at 20 µM; AID 485273, 2010; actives 0.47% (n = 330,000); in the data active = inhibition above about 45%, passing the limit was not always enough
# Target sequence (P61088 whole entry, looked up): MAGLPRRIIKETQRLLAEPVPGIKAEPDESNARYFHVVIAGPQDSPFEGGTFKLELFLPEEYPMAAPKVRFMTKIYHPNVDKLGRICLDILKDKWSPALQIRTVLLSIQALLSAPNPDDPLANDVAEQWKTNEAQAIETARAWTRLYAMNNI
# MEKK3 PB1 HTS – modulators of MEKK3-MEK5 PB1 binding, primary screen, biochemical, wildtype MEKK3, multiplex bead flow cytometry, Alexa488-MEK5. bead-based flow cytometry, Alexa488-MEK5 binding to MEKK3; actives lie on both sides; 0 = blocked by unlabeled MEK5, 100 = vehicle. binding response (% of control), % at 10 µM. actives 1.4% (n = 290,000). AID 1529, 2009;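 active = binding response more than 3 SD above or below the average of its plate-row segment, actives on both sides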;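 also: Alexa488 bead fluorescence after subtracting the streptavidin-only scavenger bead signal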
# ATG4B inh – ATG4B protease inhibitors, primary screen, biochemical, fluorescence, uHTS | ATG4B cleavage of LC3-PLA2, NBD-HPC fluorescence, 1 h | inhibition, % at 8.33 µM | actives 0.51% (n = 340,000); in the data active = inhibition above about 40%
# PREPL inhibitor – PREPL enzyme inhibitors, primary screen, biochemical, fluorescence polarization | Prolyl endopeptidase-like (Homo sapiens), Q4J6C6 | recombinant PREPL, fluorescence polarization activity-based probe | actives 0.68% (n = 320,000) | inhibition, % at 5.96 µM | AID 2751, 2010; in the data active = inhibition above about 43%;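 also: 0% = enzyme with DMSO and 100% = wells lacking enzyme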
# MEKK2 WT-MEK5 – modulators of MEK5 binding to wildtype MEKK2, primary screen, biochemical, multiplex bead flow cytometry, Alexa488-MEK5 | Mitogen-activated protein kinase kinase kinase 2 (Homo sapiens), Q9Y2U5 | actives 1.1% (n = 290,000) | Alexa488-MEK5 binding to MEKK2 WT; actives lie on both sides | binding response (% of control), % at 10 µM; in the data active = binding response below about 67% or above about 130%
# MEKK2mut PB1 HTS – MEK5 binding signal on mutant MEKK2 PB1, primary screen, biochemical, multiplex bead flow cytometry, Alexa488-MEK5 | Alexa488-MEK5 binding to MEKK2 mutant | percent response, % at 10 µM | actives 0.35% (n = 290,000) | AID 1530, 2009; in the data active = percent response above about 24%, passing the limit was not always enough
# Casp3 UBC13 ctr – CASP3 inhibitor validation, counterassay for project on UBE2N polyubiquitination blockers, biochemical, one dose | inhibition, % at 20 µM | Recombinant caspase-3, Caspase-Glo 3/7 luminescence, 60 min | shares compounds with UBC13 inh | actives 4% (n = 1,400);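 active = mean inhibition across replicates above about 26%, limit read from the data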;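 also: plate controls were DMSO with caspase-3 for no effect and DMSO wells lacking enzyme for full effect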
# UBC13 conf – UBC13 polyubiquitination inhibitors, single-point retest, confirmation, biochemical, TR-FRET, single concentration. shares compounds with UBC13 inh. inhibition, % at 10 µM. actives 68% (n = 1,400); in the data active = inhibition above about 45%
# Starred values were filed as active, the others as inactive; ? = inconclusive; · = not tested or not shown.
SMILES,UBC13 inh,MEKK3 PB1 HTS,ATG4B inh,PREPL inhibitor,MEKK2 WT-MEK5,MEKK2mut PB1 HTS,Casp3 UBC13 ctr,UBC13 conf
COc1ccnc2c1c(=O)n(Cc1ccc(Cl)cc1)c(=O)n2C,71*,102,-5,-24,102,4,0,?
CCSc1ccc2c(c1)N(CCCN1CCN(C)CC1)c1ccccc1S2,75*,·,3,35,·,·,-2,64*
CCCCNc1cc(C)nc(NCc2ccccc2)n1,48*,106,-4,-1,133,10,-4,56*
CCCCC(=O)NC(=S)NNC(=O)c1ccc(OC)cc1,69*,105,-7,1,111,3,2,41
CCCn1c(N)c(C(=O)CSc2nnc(Cc3cccs3)n2C2CC2)c(=O)n(C)c1=O,3,·,-7,4,·,·,·,·
CCOc1ccc(NC(=S)N=Nc2c(O)[nH]c3ccccc23)cc1,61*,84,-11,11,86,-14,3,77*
O=C(COc1ccccc1Cl)Nc1ccc(N2CCCC2)cc1,-13,103,1,11,102,2,·,·
CCOc1ccc(C(C(=O)NCC2CCCO2)N(C(=O)c2snc(C(N)=O)c2N)c2ccc3c(c2)OCCO3)cc1 (stereo not given),69*,99,1,-7,97,-2,2,64*
CN1CCN(c2cc(-c3cc(O)c4ncccc4c3)ccn2)CC1,100*,·,0,12,·,·,14,102*
Cc1ccc(-c2nn(-c3ccccc3)cc2/C=N/NS(=O)(=O)c2ccccc2)cc1,-11,103,5,8,100,-1,·,·
CCN1C(=O)c2cccc3c(NC(=O)c4ccc(S(=O)(=O)N(C)C)cc4)ccc1c23,62*,108,-15,-6,103,8,0,76*
CCC1(c2ccccc2)NC(=S)N(c2ccc(C)cc2)N1 (stereo not given),-11,108,0,4,98,-5,·,·
CCN(CC)CCCNc1ccc(-c2nnc(-c3ccc(OCC(C)C)cc3)o2)cn1,47*,106,-2,-6,165*,36*,4,78*
COCCCNC(=O)c1cn(CC(C)C)c(=O)c2c1c1ccccc1n2C,30,110,-6,-8,117,5,·,·
CCOc1ccccc1Nc1nnc(SCC(=O)NC2CCS(=O)(=O)C2)s1 (stereo not given),-1,·,1,18,·,·,·,·
O=C(COC(=O)C1CC2C=CC1C2)Nc1c(Br)cc([N+](=O)[O-])cc1Br (stereo not given),-28,·,-5,9,·,·,·,·
Cc1c(C(=O)N2CCc3ccccc3C2)oc2ccc(S(=O)(=O)N3CC(C)CC(C)C3)cc12 (stereo not given),-2,105,15,-3,100,1,·,·
Nc1nonc1-n1nnc(C(=O)N/N=C/c2ccccc2Br)c1CN1CCCC1,63*,102,1,14,100,0,-4,2
CC(C)CC(C(=O)NC(C)(C)C)N(Cc1ccccc1Cl)C(=O)c1snc(C(N)=O)c1N (stereo not given),71*,105,-3,·,100,6,4,93*
Cc1cccc(N(C(=O)c2snc(C(N)=O)c2N)C(C(=O)NC2CCCC2)c2ccc(C)o2)c1 (stereo not given),55*,99,-4,11,93,-1,1,39
